What was measured:
Format in all cases: functional
Plasmodium falciparum [1] = test: GSK_TCMDC: Inhibition of Plasmodium falciparum 3D7 in whole red blood cells, using parasite LDH activity as an index of growth. Test compounds present at 2uM
Plasmodium falciparum [2] = test: GSK_TCMDC: Inhibition of Plasmodium falciparum Dd2 in whole red blood cells, using parasite LDH activity as an index of growth. Test compounds present at 2uM
HepG2 = test: GSK_TCMDC: Percent inhibition of human HepG2 cell line. Test compounds present at 10uM.

Compound | Inhibition (Plasmodium falciparum [1]) [%] | Inhibition (Plasmodium falciparum [2]) [%] | Inhibition (HepG2) [%]
CC(=O)c1cccc(NC(=O)C2c3ccccc3C(=O)N(CC(C)C)C2c2cccs2)c1 (stereo not given) | 100 | 100 | 11
O=S(=O)(c1ccc2cc[nH]c2c1)N1CCC[C@@H]1CCN1CCC(c2c[nH]c3cnccc23)CC1 | 95 | 0 | 13
COc1ccc2nccc([C@@H](O)CN3CCC(NCc4nc5c(F)cccc5[nH]4)CC3)c2c1.O=C(O)C(=O)O | 100 | 6 | 0
CN1CCC(Oc2cc(NC(=O)Nc3ccc(-c4ccncc4)c(C(F)(F)F)c3)ccc2Cl)CC1 | 100 | 92 | 30
CC(C)(C)Oc1ccc(C[C@@H]2NC3(C(=O)N(Cc4ccc(Cl)c(Cl)c4)c4ccccc43)C3C(=O)N(c4ccc(Br)cc4)C(=O)C32)cc1 (stereo not given in full) | 86 | 25 | 1
O=S(=O)(c1ccccc1C(F)(F)F)C1CC2CCC(C1)N2S(=O)(=O)c1ccc(Cl)c(C(F)(F)F)c1 (stereo not given) | 97 | 99 | 4
CCOc1ccc(Br)cc1/C=C/C(=O)Nc1ccc(C2CCN(C)CC2)cc1 | 100 | 71 | 30
O=C(Cn1cc(C(F)(F)F)cc(Cl)c1=O)N1CCN(S(=O)(=O)c2ccc(Cl)cc2)CC1 | 99 | 69 | 14
CCOc1cc(CC)ccc1C1CCN(CCCCNC(=O)c2ccc(NC(=O)c3ccc(C#N)cc3)cc2)CC1 | 91 | 50 | 55
CCCc1ccc(NC(=O)c2cccc(CN3CCCN(Cc4cccc(O)c4)CC3)c2)cc1.O=C(O)C(F)(F)F | 97 | 40 | 15
